{
  "source": "the supplement of paper PMC10338343",
  "note": "± gives the standard deviation.",
  "data": [
    {"system": "EfPiwi piRISC loaded with L1MC piRNA (26 nt)", "assay": "pre-steady-state target cleavage rate (min^-1); auxiliary factor: 500 nM Ephydatia muelleri Gtsf1; guide: L1MC piRNA 5'p-UAACUAAAUACUAUGCAAGCUGUAGG; MIWI and MILI are mouse PIWI proteins and EfPiwi is from a freshwater sponge; tags in brackets are library labels; higher = faster piRNA-guided slicing of the target", "procedure": "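Cleave-'n-Seq: a library of target RNAs (target site in constant flanks) at […] was incubated with 1 nM active freshwater sponge Ephydatia fluviatilis Piwi piRISC (synthetic 5'-monophosphorylated piRNA guide) with or without 500 nM EmGtsf1 at 33 °C for 1 min to 16 h. Uncleaved targets were sequenced and the pooled three trials fitted to a burst-and-steady-state model to give the pre-steady-state cleavage rate (min^-1). Sequence is the target site only. Fits with R² ≤ 0 are excluded.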", "values": [
      {"sequence": "UCCUCCUAUCAGCUUGCAUAGUAUUUAGUUA", "pre-steady-state target cleavage rate": "0.0677 ± 0.018"},
      {"sequence": "UCCUCCAACACCUUGCAUAGUAUUUAGUUA", "pre-steady-state target cleavage rate": "0.00954 ± 0.0038"},
      {"sequence": "UCCUGGAACUGCUUGCAUAGUAAUUAGUUA", "pre-steady-state target cleavage rate": "0.0039 ± 0.0028"},
      {"sequence": "UCCUGCUACACCUUCCAUAGUAUUUAGUUA", "pre-steady-state target cleavage rate": "0.00334 ± 0.0022"},
      {"sequence": "UCCUGGAUCAGCUUGCUUAGUAUUUACAAA", "pre-steady-state target cleavage rate": "0.00612 ± 0.0047"},
      {"sequence": "UCCUGCUACAGCUUCAUAGUAUUUAGUUA", "pre-steady-state target cleavage rate": "0.00994 ± 0.0031"},
      {"sequence": "UCCUCCUACACCAUGCAUAGUAUUUAGUUA", "pre-steady-state target cleavage rate": "0.145 ± 0.05"},
      {"sequence": "UCCUGCUACAGCUUGGAUAGUAUUAAGUUA", "pre-steady-state target cleavage rate": "0.0066 ± 0.0018"},
      {"sequence": "UCCUCCUACAGCUAGGAUAGUAUUUAGUUA", "pre-steady-state target cleavage rate": "0.0581 ± 0.014"},
      {"sequence": "UCCUGGAUGUCGAACCAUAGCUAUUUAGUUA", "pre-steady-state target cleavage rate": "< 0.0001"},
      {"sequence": "UCCUGGAACAGCUUCCUUAGUAUUUAGUUA", "pre-steady-state target cleavage rate": "0.00362 ± 0.002"},
      {"sequence": "UCCUCCUACUGCUAGCAUAGUAUUUAGUUA", "pre-steady-state target cleavage rate": "0.0131 ± 0.004"},
      {"sequence": "UCCUGCUACAGCUAGCAUAGUAUUUAGUUA", "pre-steady-state target cleavage rate": "0.0287 ± 0.0081"},
      {"sequence": "UCCUGCUACAGCUUGUAUAGUAUUUAGUUA", "pre-steady-state target cleavage rate": "0.029 ± 0.0067"},
      {"sequence": "UCCUGGUACAGCUUGCAUAGUAUUAACAAA", "pre-steady-state target cleavage rate": "0.00261 ± 0.0023"},
      {"sequence": "UCCUCGAACAGCUUGCAUAGUAUUUAGUAA", "pre-steady-state target cleavage rate": "0.0173 ± 0.0064"},
      {"sequence": "UCCUGGAAGUCCUUGCAUAGUAUUUAGAAA", "pre-steady-state target cleavage rate": "0.00315 ± 0.0023"},
      {"sequence": "UCCUGCUACAGCUUGCAUAGUAUUAACAAA", "pre-steady-state target cleavage rate": "0.00321 ± 0.0023"},
      {"sequence": "UCCUCCUACAGCGUUGCAUAGUAUUUAGUUA", "pre-steady-state target cleavage rate": "0.0299 ± 0.009"},
      {"sequence": "UCCUGGAUGUCCUUGCAUAGUAUUUUAGUUA", "pre-steady-state target cleavage rate": "0.00287 ± 0.0028"},
      {"sequence": "UCCUCACUACAGCUUGCAUAGUAUUUAGUUA", "pre-steady-state target cleavage rate": "0.0191 ± 0.0067"},
      {"sequence": "UCCUGGUACAGCUUCCAUAGUAUUUAGUUA", "pre-steady-state target cleavage rate": "0.00258 ± 0.0017"},
      {"sequence": "UCCUGCUACAGGUUGCAUAGUAUUAAGUUA", "pre-steady-state target cleavage rate": "0.00526 ± 0.0024"},
      {"sequence": "UCCUCCUACAGCUUGCAUACUAUUUAGAAA", "pre-steady-state target cleavage rate": "0.00366 ± 0.0019"},
      {"sequence": "UCCUGGAUCAGCUUGCAAAGUAUUAAGUUA", "pre-steady-state target cleavage rate": "0.00373 ± 0.0026"},
      {"sequence": "UCCUGCUACAGCUUGCAUAGUAUUUAAGUUA", "pre-steady-state target cleavage rate": "0.00777 ± 0.0034"},
      {"sequence": "UCCUGGAUCAGCAUCCAUAGUAUUUAGUUA", "pre-steady-state target cleavage rate": "0.00269 ± 0.0023"},
      {"sequence": "UCCUGGAACAGGAUGCAUAGUAUUUACAAA", "pre-steady-state target cleavage rate": "0.00226 ± 0.0018"},
      {"sequence": "UCCUCCUACAGCUUGCAUAGUAUUUGAGUUA", "pre-steady-state target cleavage rate": "0.00541 ± 0.0025"},
      {"sequence": "UCCUCCUAGAGCUUGCAUAGUAUUUAGUAA", "pre-steady-state target cleavage rate": "0.00608 ± 0.0021"},
      {"sequence": "UCCUGGAUCAGGUUGCUUAGUAUUUAGUUA", "pre-steady-state target cleavage rate": "0.00555 ± 0.0024"},
      {"sequence": "UCCUGGAUGUCCUUGCAUAGUAUUUAGUAUA", "pre-steady-state target cleavage rate": "0.00442 ± 0.0031"},
      {"sequence": "UCCUCGUACAGCUUGCAUAGUUUUUAGUUA", "pre-steady-state target cleavage rate": "0.0267 ± 0.0072"},
      {"sequence": "UCCUGCUACUCCUUGCAUAGUAUUUAGAAA", "pre-steady-state target cleavage rate": "0.00264 ± 0.002"},
      {"sequence": "UCCUGCUACGAGCUUGCAUAGUAUUUAGUUA", "pre-steady-state target cleavage rate": "0.00866 ± 0.0022"},
      {"sequence": "UCCUGGAAGAGCUUGCAAAGUAUUUAGUUA", "pre-steady-state target cleavage rate": "0.018 ± 0.005"},
      {"sequence": "UCCUCCUACAGCUAGCAUAGUAUUUACAAA", "pre-steady-state target cleavage rate": "0.00397 ± 0.0031"},
      {"sequence": "UCCUCCUACGCUUGCAUAGUAUUUAGUUA", "pre-steady-state target cleavage rate": "0.0821 ± 0.021"},
      {"sequence": "UCCUGGAUGUCGAACCAUAGUAUUAAGUUA", "pre-steady-state target cleavage rate": "< 0.0001"},
      {"sequence": "UCCUGGAUGAGCUUGCAAAGUAAUUAGUUA", "pre-steady-state target cleavage rate": "0.00431 ± 0.0022"}
    ]}
  ]
}
